# Assay results taken from PubChem BioAssay (NCATS).
# Inconclusive results are not listed. The list shows a part of the results. The source made the active and inactive calls. Unless noted, calls follow the shape of the dose curve; as a rule, active = well fitted curve in the direction sought with a large enough effect; inconclusive = small, poorly fitted or top-dose-only effect, or another doubt; inactive = no such curve, though single readings can be large; an effect the other way counts as inactive or inconclusive.
# Legend:
# [1] = qHTS assay for environmental chemicals that activate the Aryl hydrocarbon Receptor (AhR) signaling pathway (AID 651777); conditions: 1A2-DRE human hepatoma cells, luciferase, 24 h; activation: stronger effect = higher value; also: % of control where 0% means no effect; nearly all actives have a fitted effect of over 15% in size
# In short: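 Reporter gene assay: hepatoma cells with DRE/CYP1A2-luciferase, 24 hr compound incubation at 37 C, 5% CO2, luminescence after One-Glo (30 min, RT).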
# [2] = target: Peroxisome proliferator-activated receptor alpha (Homo sapiens) (UniProt Q07869); assay: qHTS assay for small molecule agonists of the peroxisome proliferator-activated receptor alpha (PPARalpha) signaling pathway (AID 651778); conditions: PathHunter PPARalpha complementation, chemiluminescence, 6 h; max response: stronger effect = higher value; also: % of control where 0% means no effect
# In short: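 Cells plated at 2,000/well and held overnight at 37 C, 5% CO2, then compound added by pin tool for 6 hr; after PathHunter detection reagent and 60 min at room temperature, chemiluminescence from enzyme complementation was read.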
# [3] = qHTS assay for small molecule agonists of the antioxidant response element (ARE) signaling pathway measured by Nrf2-dependant transcriptional activity (AID 720636; active = well fitted curve in the direction sought with a large enough effect in the repeat runs; an effect the other way counts as inactive or inconclusive;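 also: HepG2 cells with an ARE-driven luciferase reporter; % of control where 0% means no effect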)
# In short: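 Nrf2-dependent transcription is measured in ARE-luc HepG2 cells: compound is applied for 16 hr at 37 C after a 6 hr attachment period, and luciferase activity is quantified by luminescence using ONE-Glo.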
# [4] = qHTS assay for small molecule agonists of the antioxidant response element (ARE) signaling pathway measured by Nrf2-dependant transcriptional activity - cell viability counter screen (AID 720653; active = well fitted curve in the direction sought with a large enough effect in the repeat runs; an effect the other way counts as inactive or inconclusive; also: potency is read from the fitted curve at half-maximal effect); conditions: ARE-bla HepG2 viability, CellTiter-Glo ATP luminescence, 16 h; max response: stronger effect = lower value
# In short: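 ARE-bla HepG2 cells (2,000/well) rested 5 hrs at 37C/5% CO2, then exposed to compounds in DMSO for 16 hrs. Viability was read in the same wells as intracellular ATP by luminescence, 30 min at room temperature after reagent addition.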
# [5] = qHTS assay for cell viability of HEK293 cells (AID 743288); conditions: ATP luminescence (CellTiter-Glo), 18 h; max response: stronger effect = lower value; also: potency is read from the fitted curve at half-maximal effect; nearly all actives have a fitted effect of over 50% in size
# In short: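 Luminescent ATP quantitation served as the viability read-out. Cells (parental HEK293, 2,000/well) received compounds after at least 5 h at 37 C and were exposed for 18 h before a 30 min room-temperature reagent step.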
# [6] = qHTS assay for cell viability of the p53RE-bla HCT-116 cell line (AID 743292); also: potency is read from the fitted curve at half-maximal effect; nearly all actives have a fitted effect of over 55% in size
# In short: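 ATP-based luminescence, 16 h compound exposure at 37 C, p53RE-bla HCT-116 cells at 4,000/well.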
# [7] = qHTS profiling for inhibitors of Plasmodium falciparum (3D7) proliferation (AID 743322);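 also: infected erythrocytes exposed to compound for 72 h before lysis; 100% = DMSO vehicle wells and 0% = 0.29 µM artemisinin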; conditions: P. falciparum 3D7 proliferation; at 28.7 µM (top of the series) unless noted
# In short: (§1)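 Erythrocytes infected with P. falciparum (0.3% parasitemia, 2.5% hematocrit) incubated with compounds 72 h at 37 C, 5% CO2. Lysis with saponin/Triton buffer containing SYBR Green I, overnight at room temperature in the dark; DNA fluorescence (485/535 nm) normalised to 0.29 uM artemisinin and DMSO.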
# [8] = qHTS profiling for inhibitors of Plasmodium falciparum (DD2) proliferation (AID 743323; call rule not given here); conditions: lower = more inhibition; at 28.7 µM (top of the series) unless noted
# In short: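 P. falciparum Dd2-infected erythrocytes (0.3% parasitemia, 2.5% hematocrit) exposed 72 h at 37 C, 5% CO2. Lysis with SYBR Green, overnight at room temperature, fluorescence 485/535 nm; normalized to 0.29 uM artemisinin and DMSO.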
# [9] = qHTS profiling for inhibitors of Plasmodium falciparum (HB3) proliferation (AID 743324); conditions: Plasmodium falciparum HB3 blood-stage proliferation; at 28.7 µM (top of the series) unless noted;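 also: 100% = DMSO vehicle wells and 0% = artemisinin-treated control wells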
# In short: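 P. falciparum HB3 grown in erythrocytes (0.3% parasitemia, 2.5% hematocrit final) with compound for 72 h at 37 C, 5% CO2. Parasite DNA detected by SYBR Green after saponin/triton lysis overnight; normalized to 0.29 uM artemisinin and DMSO.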
# [10] = target: DNA polymerase eta (Homo sapiens) (UniProt Q9Y253); assay: qHTS for Inhibitors of Polymerase Eta: Confirmatory Assay for Cherry-picked Compounds (AID 720502); conditions: Pol eta primer extension, TAMRA/BHQ fluorescence, 10 min; also: potency is read from the fitted curve at half-maximal effect
# In short: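 Pol eta 10 nM; substrate 50 nM final (unlabeled primer, TAMRA reporter, BHQ-2 template); preincub. 15 min RT; reads t=0 and t=10 min at ex525/em598.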
# [11] = qHTS Assay for Identifying Gametocytocidal Compounds (AID 743244); also: potency is read from the fitted curve at half-maximal effect; conditions: P. falciparum 3D7 stage III-V gametocytes, alamarBlue, 72 h; max response: stronger effect = lower value
# In short: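 Late gametocytes (III–V), P. falciparum 3D7; 72 h drug, then 24 h alamarBlue; resazurin reduction read by fluorescence.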
# [12] = target: Tyrosine-protein kinase Yes (Homo sapiens) (UniProt P07947); assay: qHTS for small molecule inhibitors of Yes1 kinase: Primary Screen (AID 686947); conditions: Yes1 kinase biochemical qHTS inhibition; also: potency is read from the fitted curve at half-maximal effect; nearly all actives have a fitted effect of over 60% in size
# In short: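 ADP-Glo luminescence readout; final 4 nM Yes1, 0.1 mM ATP, 0.3 mg/mL poly(E4Y), Tris pH 7.5, MgCl2, DTT, Brij-35. 20 min compound preincubation, 60 min reaction at RT. Normalized to DMSO wells with and without enzyme.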
# [13] = qHTS profiling of the MIPE4 collection as inhibitors of Plasmodium falciparum (3D7) proliferation (AID 743344; call rule not given here;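 also: scaled between DMSO vehicle wells and 0.29 µM artemisinin as full inhibition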); conditions: P. falciparum 3D7 in erythrocytes, SYBR Green DNA fluorescence, 72 h; at 5.51 µM (top of the series) unless noted
# In short: as §1
# [14] = qHTS profiling of the MIPE4 collection as inhibitors of Plasmodium falciparum (DD2) proliferation (AID 743345; call rule not given here); conditions: P. falciparum Dd2 in erythrocytes, SYBR Green DNA, 72 h; at 5.51 µM (top of the series) unless noted
# In short: as §1
# [15] = qHTS profiling of the MIPE4 collection as inhibitors of Plasmodium falciparum (DD2) proliferation (Rep 2) (AID 743346; call rule not given here); conditions: P. falciparum Dd2 in erythrocytes, SYBR Green DNA, 72 h; at 5.51 µM (top of the series) unless noted
# In short: as §1
# [16] = qHTS profiling of the MIPE4 collection as inhibitors of Plasmodium falciparum (HB3) proliferation (AID 743347; call rule not given here;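 also: plate controls were DMSO vehicle wells for no effect and artemisinin wells for full effect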); conditions: P. falciparum HB3 in erythrocytes, SYBR Green DNA, 72 h; at 5.51 µM (top of the series) unless noted
# In short: as §1
# [17] = target: Bifunctional 3'-5' exonuclease/ATP-dependent helicase WRN (Homo sapiens) (UniProt Q14191); assay: qHTS for Inhibitors of WRN Helicase: Confirmatory Assay for Cherry-picked Compounds. (AID 720497); also: nearly all actives have a fitted effect of over 65% in size
# In short: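 Compound and 20 nM WRN incubated 15 min, RT. Forked duplex (100 nM) plus ATP (2 mM) added. Fluorescence monitored kinetically and normalized to controls.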
# [18] = qHTS for Inhibitors of WRN Helicase: Thiazole Orange DNA Binding Counterscreen (AID 720499);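 also: drop in dye fluorescence marks compound binding to DNA; % is scaled to controls: 0 for no effect and ±100 for the full control effect; nearly all actives have a fitted effect of over 60% in size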
# In short: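 Thiazole orange displacement from unlabeled DNA (50 nM DNA, 100 nM dye) was monitored by fluorescence, ex 480/em 530 nm, following 15 min room-temperature incubation with pintool-dispensed compounds.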
# [19] = target: RecQ-like DNA helicase BLM (Homo sapiens) (UniProt P54132); assay: qHTS for Inhibitors of WRN Helicase: BLM Helicase Counterscreen for WRN Inhibitors (AID 720503);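 also: plate controls were DMSO vehicle for no effect and enzyme-free control wells for full effect; nearly all actives have a fitted effect of over 60% in size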
# In short: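 BLM at 1 nM was preincubated with compound for 15 min at room temperature in 25 mM Tris-HCl pH 8.0, 50 mM NaCl, 2 mM MgCl2, 1 mM DTT and 0.01% Tween-20. Unwinding was started with 100 nM DNA and 2 mM ATP (final). Fluorescence (ex 525/em 598 nm) was read twice, 15 min apart, and normalized to enzyme-free and DMSO controls.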
# [20] = target: Cytochrome P450 2D6 (Homo sapiens) (UniProt P10635); assay: qHTS Assay for Inhibitors and Substrates of Cytochrome P450 2D6 (AID 891);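 also: luciferin methyl ether substrate demethylated by CYP2D6 with NADPH regeneration; % is scaled to controls: 0 for no effect and ±100 for the full control effect; nearly all actives have a fitted effect of over 60% in size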
# In short: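 Human CYP2D6 (5 nM) with 30 uM Luciferin-ME EGE (at Km) in 100 mM KPO4, compound preincubated 10 min, then NADPH regeneration system for 60 min at room temperature. Luciferin read by luminescence; normalized to 1.43 uM quinidine.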
# [21] = target: Cytochrome P450 2C19 (Homo sapiens) (UniProt P33261); assay: qHTS Assay for Inhibitors and Substrates of Cytochrome P450 2C19 (AID 899)
# In short: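 Human CYP2C19 (5nM) with Luciferin-H EGE at 10uM (its KM) in 50mM KPO4 was preincubated with compound for 10 min at 37C. NADPH regeneration started a 60 min 37C reaction. Luciferin was read by luminescence, normalized to 57uM ketoconazole.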
# Peroxisome proliferator-activated receptor alpha (Homo sapiens), sequence (Q07869 whole entry, looked up): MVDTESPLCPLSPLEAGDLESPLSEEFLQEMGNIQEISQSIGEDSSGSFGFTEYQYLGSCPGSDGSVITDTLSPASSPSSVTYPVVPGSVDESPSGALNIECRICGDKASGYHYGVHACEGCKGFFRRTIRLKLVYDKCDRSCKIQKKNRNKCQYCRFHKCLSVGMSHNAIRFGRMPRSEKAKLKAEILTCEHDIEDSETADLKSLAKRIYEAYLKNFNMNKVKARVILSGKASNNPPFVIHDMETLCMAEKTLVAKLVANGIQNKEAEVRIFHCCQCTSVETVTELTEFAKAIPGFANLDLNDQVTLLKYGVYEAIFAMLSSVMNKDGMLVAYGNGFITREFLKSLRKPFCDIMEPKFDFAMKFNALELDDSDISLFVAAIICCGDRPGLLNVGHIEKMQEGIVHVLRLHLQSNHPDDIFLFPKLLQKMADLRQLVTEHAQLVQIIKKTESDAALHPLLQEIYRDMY
# Cytochrome P450 2D6 (Homo sapiens), sequence (P10635 whole entry, looked up): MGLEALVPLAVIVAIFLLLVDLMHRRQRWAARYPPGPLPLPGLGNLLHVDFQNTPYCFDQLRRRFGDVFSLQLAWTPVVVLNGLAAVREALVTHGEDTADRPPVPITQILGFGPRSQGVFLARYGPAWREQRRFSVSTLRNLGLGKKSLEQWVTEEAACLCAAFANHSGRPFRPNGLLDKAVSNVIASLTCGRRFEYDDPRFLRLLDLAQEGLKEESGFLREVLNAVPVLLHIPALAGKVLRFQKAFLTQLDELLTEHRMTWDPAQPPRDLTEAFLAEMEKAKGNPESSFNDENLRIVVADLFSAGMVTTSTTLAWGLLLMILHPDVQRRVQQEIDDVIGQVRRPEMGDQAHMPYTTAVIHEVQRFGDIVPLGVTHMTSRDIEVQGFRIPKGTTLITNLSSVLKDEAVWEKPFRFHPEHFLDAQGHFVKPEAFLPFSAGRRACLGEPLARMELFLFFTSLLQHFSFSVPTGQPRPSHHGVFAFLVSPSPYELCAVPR
# Tyrosine-protein kinase Yes (Homo sapiens), sequence (P07947 whole entry, looked up): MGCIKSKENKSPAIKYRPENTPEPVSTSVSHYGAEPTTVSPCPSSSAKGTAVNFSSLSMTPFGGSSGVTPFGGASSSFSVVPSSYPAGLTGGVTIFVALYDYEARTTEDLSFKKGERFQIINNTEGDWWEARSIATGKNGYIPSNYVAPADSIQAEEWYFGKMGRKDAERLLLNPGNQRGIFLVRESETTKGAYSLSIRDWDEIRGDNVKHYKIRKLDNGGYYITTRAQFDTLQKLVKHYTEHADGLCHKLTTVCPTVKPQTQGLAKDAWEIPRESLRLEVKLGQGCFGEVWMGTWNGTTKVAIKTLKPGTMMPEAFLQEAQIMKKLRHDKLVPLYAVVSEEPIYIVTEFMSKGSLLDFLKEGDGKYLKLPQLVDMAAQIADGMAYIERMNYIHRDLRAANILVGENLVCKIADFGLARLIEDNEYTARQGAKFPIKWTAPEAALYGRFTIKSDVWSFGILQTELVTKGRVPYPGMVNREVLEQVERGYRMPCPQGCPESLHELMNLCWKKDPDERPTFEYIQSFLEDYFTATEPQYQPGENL
# RecQ-like DNA helicase BLM (Homo sapiens), sequence (P54132 whole entry, looked up): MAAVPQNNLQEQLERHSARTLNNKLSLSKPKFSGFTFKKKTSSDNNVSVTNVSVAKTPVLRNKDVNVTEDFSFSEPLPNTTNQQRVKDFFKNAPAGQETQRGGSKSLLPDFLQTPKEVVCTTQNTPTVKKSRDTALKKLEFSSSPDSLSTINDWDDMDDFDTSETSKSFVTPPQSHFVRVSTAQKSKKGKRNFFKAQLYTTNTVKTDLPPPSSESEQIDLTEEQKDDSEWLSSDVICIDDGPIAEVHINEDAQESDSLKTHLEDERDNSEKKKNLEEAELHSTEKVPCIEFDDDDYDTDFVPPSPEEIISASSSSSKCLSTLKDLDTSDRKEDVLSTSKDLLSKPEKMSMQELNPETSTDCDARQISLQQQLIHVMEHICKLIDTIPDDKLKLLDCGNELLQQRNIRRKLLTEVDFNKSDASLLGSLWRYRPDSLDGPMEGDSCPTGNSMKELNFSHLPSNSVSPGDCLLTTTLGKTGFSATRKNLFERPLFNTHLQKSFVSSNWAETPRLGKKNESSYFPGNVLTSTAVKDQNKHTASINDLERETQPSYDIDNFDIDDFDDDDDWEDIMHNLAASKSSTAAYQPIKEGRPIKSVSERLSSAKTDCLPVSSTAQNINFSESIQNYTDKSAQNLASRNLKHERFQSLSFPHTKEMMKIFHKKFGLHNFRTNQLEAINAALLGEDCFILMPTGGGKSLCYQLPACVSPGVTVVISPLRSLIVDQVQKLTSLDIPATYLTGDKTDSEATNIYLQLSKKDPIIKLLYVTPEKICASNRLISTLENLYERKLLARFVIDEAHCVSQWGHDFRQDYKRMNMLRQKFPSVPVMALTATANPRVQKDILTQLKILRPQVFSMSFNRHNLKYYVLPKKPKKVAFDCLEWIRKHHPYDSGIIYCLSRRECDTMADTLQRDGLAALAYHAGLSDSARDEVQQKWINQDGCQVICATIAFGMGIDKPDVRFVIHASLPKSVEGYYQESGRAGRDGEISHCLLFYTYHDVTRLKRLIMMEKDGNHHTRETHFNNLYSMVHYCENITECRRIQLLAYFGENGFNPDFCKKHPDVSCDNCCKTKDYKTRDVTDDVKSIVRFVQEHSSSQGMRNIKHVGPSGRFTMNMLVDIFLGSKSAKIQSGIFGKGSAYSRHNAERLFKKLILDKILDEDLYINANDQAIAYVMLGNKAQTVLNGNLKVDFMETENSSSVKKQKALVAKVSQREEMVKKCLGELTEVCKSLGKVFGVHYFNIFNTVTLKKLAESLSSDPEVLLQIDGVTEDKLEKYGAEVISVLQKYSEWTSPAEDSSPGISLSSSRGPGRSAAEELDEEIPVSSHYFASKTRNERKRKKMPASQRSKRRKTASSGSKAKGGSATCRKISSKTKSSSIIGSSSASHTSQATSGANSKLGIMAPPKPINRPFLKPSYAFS
# DNA polymerase eta (Homo sapiens), sequence (Q9Y253 whole entry, looked up): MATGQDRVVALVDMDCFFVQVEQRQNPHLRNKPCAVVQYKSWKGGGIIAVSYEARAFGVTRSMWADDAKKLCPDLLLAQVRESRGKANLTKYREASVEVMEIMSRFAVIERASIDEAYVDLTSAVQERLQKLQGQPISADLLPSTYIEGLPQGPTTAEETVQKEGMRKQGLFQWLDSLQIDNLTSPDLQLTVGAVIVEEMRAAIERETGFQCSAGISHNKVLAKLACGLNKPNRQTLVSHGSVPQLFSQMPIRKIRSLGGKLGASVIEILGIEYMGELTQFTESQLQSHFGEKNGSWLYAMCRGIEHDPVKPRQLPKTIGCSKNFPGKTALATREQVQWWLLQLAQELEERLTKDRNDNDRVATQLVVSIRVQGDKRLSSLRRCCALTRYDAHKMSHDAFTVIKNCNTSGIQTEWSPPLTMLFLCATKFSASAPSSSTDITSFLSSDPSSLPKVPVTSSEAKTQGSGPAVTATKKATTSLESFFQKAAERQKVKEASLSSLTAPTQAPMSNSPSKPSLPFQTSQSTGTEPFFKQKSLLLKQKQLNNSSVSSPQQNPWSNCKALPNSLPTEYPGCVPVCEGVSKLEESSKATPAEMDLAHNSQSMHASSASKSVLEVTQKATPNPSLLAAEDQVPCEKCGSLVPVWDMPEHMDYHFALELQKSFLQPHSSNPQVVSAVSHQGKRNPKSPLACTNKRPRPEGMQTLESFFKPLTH
# Bifunctional 3'-5' exonuclease/ATP-dependent helicase WRN (Homo sapiens), sequence (Q14191 whole entry, looked up): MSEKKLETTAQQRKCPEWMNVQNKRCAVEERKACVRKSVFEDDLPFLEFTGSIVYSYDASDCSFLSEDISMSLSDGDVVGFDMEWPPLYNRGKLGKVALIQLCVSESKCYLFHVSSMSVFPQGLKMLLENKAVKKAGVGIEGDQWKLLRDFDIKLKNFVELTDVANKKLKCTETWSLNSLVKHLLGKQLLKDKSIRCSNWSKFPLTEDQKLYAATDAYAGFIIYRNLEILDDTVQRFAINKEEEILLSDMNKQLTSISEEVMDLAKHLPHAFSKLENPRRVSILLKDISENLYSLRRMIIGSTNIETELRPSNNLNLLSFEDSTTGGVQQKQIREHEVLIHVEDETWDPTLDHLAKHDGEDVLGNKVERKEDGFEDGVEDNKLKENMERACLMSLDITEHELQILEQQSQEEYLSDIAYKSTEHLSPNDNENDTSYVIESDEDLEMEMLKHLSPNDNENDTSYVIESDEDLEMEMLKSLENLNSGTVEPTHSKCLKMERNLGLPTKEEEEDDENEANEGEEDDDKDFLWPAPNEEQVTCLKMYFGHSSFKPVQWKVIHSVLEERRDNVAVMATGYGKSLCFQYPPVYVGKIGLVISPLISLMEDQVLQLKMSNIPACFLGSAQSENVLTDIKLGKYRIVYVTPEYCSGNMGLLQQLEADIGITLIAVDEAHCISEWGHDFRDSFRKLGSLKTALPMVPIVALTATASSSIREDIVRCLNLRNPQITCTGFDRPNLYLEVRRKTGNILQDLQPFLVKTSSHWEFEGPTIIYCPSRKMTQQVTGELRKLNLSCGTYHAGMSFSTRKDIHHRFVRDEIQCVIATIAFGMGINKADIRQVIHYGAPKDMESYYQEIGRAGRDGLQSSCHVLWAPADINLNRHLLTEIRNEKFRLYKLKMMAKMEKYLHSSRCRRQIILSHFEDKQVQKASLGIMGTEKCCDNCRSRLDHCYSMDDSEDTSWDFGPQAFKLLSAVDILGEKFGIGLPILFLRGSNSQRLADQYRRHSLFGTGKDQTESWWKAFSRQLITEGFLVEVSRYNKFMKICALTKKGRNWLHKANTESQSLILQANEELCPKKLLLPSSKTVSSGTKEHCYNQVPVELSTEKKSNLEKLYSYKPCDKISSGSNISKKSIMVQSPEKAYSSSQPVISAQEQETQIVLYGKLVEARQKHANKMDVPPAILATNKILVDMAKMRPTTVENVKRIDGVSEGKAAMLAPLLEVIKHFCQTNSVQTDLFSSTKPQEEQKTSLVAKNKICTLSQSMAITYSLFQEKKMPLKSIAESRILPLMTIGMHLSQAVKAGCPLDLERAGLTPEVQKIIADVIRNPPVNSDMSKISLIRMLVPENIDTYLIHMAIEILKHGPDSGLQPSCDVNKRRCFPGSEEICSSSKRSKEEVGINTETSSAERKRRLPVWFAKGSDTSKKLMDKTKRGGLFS
smiles,measurement,setting,value
CC[C@H](C)[C@H]1O[C@]2(C=C[C@@H]1C)C[C@@H]1C[C@@H](C/C=C(\C)[C@@H](O[C@H]3C[C@H](OC)[C@@H](O[C@H]4C[C@H](OC)[C@@H](NC)[C@H](C)O4)[C@H](C)O3)[C@@H](C)/C=C/C=C3\CO[C@@H]4[C@H](O)C(C)=C[C@@H](C(=O)O1)[C@]34O)O2,activation,[1],-12% (inactive)
same,max response,[2],4.77% (inactive)
same,Potency,[3],inactive
same,Potency,[4],25.1 µM (active)
same,Potency,[5],50.1 µM (active)
same,Potency,[6],28.2 µM (active)
C[C@@H]1[C@@H](CC(C[C@H]2O[C@@H]3O[C@]4(C)CC[C@@H]5[C@H](C)CC[C@@H]([C@H]2C)[C@@]35OO4)C(=O)NCc2ccc(F)cc2)O[C@@H]2O[C@]3(C)CC[C@H]4[C@H](C)CC[C@@H]1[C@@]24OO3 (some centres not stated),remaining parasite growth % (stronger effect = lower value),[7],-0.677%
same,"activity, percent of control",[8],0.0214%
same,"remaining proliferation (% of control), lower = more inhibition",[9],0.676%
O=C1NC(=O)N(c2ccc(F)cc2)C(=O)/C1=C/c1ccc2c(c1)CCCN2Cc1ccccc1,Potency,[10],84.9 µM (active)
CCCCN(CCCC)CCC(OC(=O)O[C@@H]1CCC[C@]2(C1)OOC1(O2)C2CC3CC(C2)CC1C3)c1cc2c(Cl)cc(Cl)cc2c2cc(C(F)(F)F)ccc12 (some centres not stated),remaining parasite growth % (stronger effect = lower value),[7],-0.394%
same,"activity, percent of control",[8],0.0994%
same,"remaining proliferation (% of control), lower = more inhibition",[9],0.359%
CCC[CH2][Sn]([CH2]CCC)([CH2]CCC)[O]C(=O)c1ccccc1,activation,[1],-10.5% (inactive)
same,max response,[2],-0.767% (inactive)
same,Potency,[4],3.98 µM (active)
same,Potency,[5],7.08 µM (active)
same,Potency,[6],6.31 µM (active)
CC[C@@H](C(=O)[C@@H](C)[C@@H](O)[C@H](C)[C@@H]1O[C@@H]([C@@H](CC)C(=O)O)CC[C@@H]1C)[C@H]1O[C@]2(C=C[C@@H](O)[C@]3(CC[C@@](C)([C@H]4CC[C@](O)(CC)[C@H](C)O4)O3)O2)[C@H](C)C[C@@H]1C,Potency,[11],235 nM (active)
CCCCN(CCCC)CCC(OC(=O)O[C@H]1CCC[C@]2(C1)OOC1(O2)C2CC3CC(C2)CC1C3)c1cc2c(Cl)cc(Cl)cc2c2cc(C(F)(F)F)ccc12 (some centres not stated),remaining parasite growth % (stronger effect = lower value),[7],-0.262%
same,"activity, percent of control",[8],0.194%
same,"remaining proliferation (% of control), lower = more inhibition",[9],0.0614%
COc1cc(O)c2c(c1)/C=C/C[C@H](O)[C@H](O)C(=O)/C=C\C[C@H](C)OC2=O,Potency,[12],2.44 µM (active)
COC(=O)C1(O)CC2OC1(C)n1c3ccccc3c3c4c(c5c6ccccc6n2c5c31)C(=O)NC4 (configuration not stated),"parasite growth, % of DMSO control",[13],4.95%
same,"parasite growth remaining, % of DMSO control (lower = more inhibition)",[14],7.86%
same,"parasite growth, % of control (lower = inhibition)",[15],21.3%
same,"growth, % of control",[16],4.75%
Cc1ccc2c(c1)=C/C(=C\c1c(O)[nH]c(=O)[nH]c1=O)C(=O)N=2,outcome,[17],inactive
same,outcome,[18],inactive
same,outcome,[19],inactive
c1ccc(-c2cc3c(nc2-c2ccccc2)CCNC3)cc1,"activity change, negative = inhibition",[20],5.57% [at 11.4 µM] (inactive)
same,"activity, negative = inhibition",[21],24.9% [at 11.4 µM] (inactive)
